Compounds with a hit are over-represented: about 0.84% of the library has one in this group of screens.
PPARg SRC2 recr – PPARgamma-driven SRC-2 recruitment agonism; P37231; PPARgamma LBD-SRC-2 recruitment, biochemical; activation, % at 8 µM; 200,000 tested, 0.34% active; AID 1032; in the data active = activation above about 22%;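 note: 0% = vehicle and 100% = reference agonist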
Target sequence (P37231 whole entry, looked up, the tested form may be a part): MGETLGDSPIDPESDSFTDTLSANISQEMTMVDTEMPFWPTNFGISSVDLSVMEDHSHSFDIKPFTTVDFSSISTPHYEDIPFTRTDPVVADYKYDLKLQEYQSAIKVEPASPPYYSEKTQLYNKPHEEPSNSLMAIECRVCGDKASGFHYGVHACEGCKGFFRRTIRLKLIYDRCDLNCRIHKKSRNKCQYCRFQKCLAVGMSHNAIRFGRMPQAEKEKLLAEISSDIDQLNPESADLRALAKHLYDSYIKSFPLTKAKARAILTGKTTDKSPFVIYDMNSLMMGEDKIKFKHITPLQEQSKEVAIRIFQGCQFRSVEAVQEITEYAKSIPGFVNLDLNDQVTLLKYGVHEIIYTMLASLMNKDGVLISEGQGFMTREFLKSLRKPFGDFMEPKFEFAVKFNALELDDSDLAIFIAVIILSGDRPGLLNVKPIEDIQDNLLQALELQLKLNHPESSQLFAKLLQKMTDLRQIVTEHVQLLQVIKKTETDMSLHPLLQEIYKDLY
SRC1 TRFRET art – TR-FRET artefact, counter-screen to PPARgamma/SRC-1 agonist assay; TR-FRET detection artefact counter-screen, emission ratio; stronger effect = higher value; TR-FRET ratio at 8 µM; 99,000 tested, 0.34% active; in the data active = TR-FRET ratio above about 2300
PPARg SRC-1 ag – promotes SRC-1 coactivator recruitment by human PPARgamma; P37231; PPARgamma-SRC-1 coactivator recruitment biochemical assay; activation, % at 8 µM; 200,000 tested, 0.41% active; in the data active = activation above about 19%;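 note: 0% = DMSO and 100% = reference agonist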
PPARg SRC-3 ag – PPARgamma-driven SRC-3 recruitment agonism | AID 731 | biochemical PPARgamma/SRC-3 coactivator recruitment assay | activation, % at 8 µM | 200,000 tested, 0.26% active | P37231; in the data active = activation above about 23%;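 note: 0% = DMSO and 100% = reference agonist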
SRC3 TRFRET art – counter-screen for PPARgamma SRC-3 recruitment agonists: TR-FRET artefact. PPARgamma/SRC-3 format; stronger effect = higher value. TR-FRET ratio at 8 µM. 99,000 tested, 0.39% active. AID 1048
SRC2 TRFRET art – counter-screen for PPARgamma SRC-2 recruitment agonists: TR-FRET artefact; stronger effect = higher value; TR-FRET ratio at 8 µM; 200,000 tested, 0.4% active
Active calls of the source: *. Cut-off read from the data, not from the text of the source, unless noted: active = TR-FRET ratio above about 2000; inactive = the rest.

Results for Cc1ccc(CNC(=O)COc2ccc(C(=O)c3ccc(F)cc3)cc2)cc1 ?
PPARg SRC2 recr: 5; SRC1 TRFRET art: 2702*; PPARg SRC-1 ag: 39*; PPARg SRC-3 ag: -2; SRC3 TRFRET art: 1604; SRC2 TRFRET art: 1529

Results for N#Cc1ccc(-c2ccccc2)nc1SCC(=O)c1cc2ccccc2oc1=O ?
PPARg SRC2 recr: 5; PPARg SRC-1 ag: 64*; PPARg SRC-3 ag: 10; SRC2 TRFRET art: 1700

What do the screens show for `S=C(Nc1ccc(Cl)c(Cl)c1)NC1CCCCC1`?
PPARg SRC2 recr: -1; PPARg SRC-1 ag: -4; PPARg SRC-3 ag: -6; SRC2 TRFRET art: 1550

What do the screens show for `COc1ccc(C2(CNC(=O)/C=C\c3ccco3)CCCC2)cc1OC`?
PPARg SRC2 recr: 2; PPARg SRC-1 ag: 41*; PPARg SRC-3 ag: -5; SRC2 TRFRET art: 1498

How did C=CCn1c(=O)c2ccccc2n2c(SCc3nc(N)nc(Nc4ccccc4C)n3)nnc12 do in these assays?
PPARg SRC2 recr: 5; PPARg SRC-1 ag: 22*; PPARg SRC-3 ag: 8; SRC2 TRFRET art: 1648

How did CC1Cc2ccccc2N1C(=O)Cn1c(=O)oc2cc(S(=O)(=O)N3CCCCC3)ccc21 (stereo unspecified) do in these assays?
PPARg SRC2 recr: -9; PPARg SRC-1 ag: -3; PPARg SRC-3 ag: 3; SRC2 TRFRET art: 1534

What do the screens show for `Cc1cccc(NC(=O)c2sc3nc(-c4ccc(F)cc4)cn3c2C)n1`?
PPARg SRC2 recr: -2; PPARg SRC-1 ag: 36*; PPARg SRC-3 ag: -4; SRC2 TRFRET art: 1617

Results for CCOC(=O)c1ccc(S(=O)(=O)N2CCC(C(=O)O)CC2)cc1 ?
PPARg SRC2 recr: -3; PPARg SRC-1 ag: -4; PPARg SRC-3 ag: 1; SRC2 TRFRET art: 1364

How did CCOC(=O)c1sc(=NC(=O)c2ccccc2)n(C)c1C do in these assays?
PPARg SRC2 recr: 8; SRC1 TRFRET art: 2795*; PPARg SRC-1 ag: 3; PPARg SRC-3 ag: 6; SRC3 TRFRET art: 2902*; SRC2 TRFRET art: 2392*

Results for COc1ccc(-c2ccc(C#N)c(SCC(=O)NCCc3ccccc3)n2)cc1OC ?
PPARg SRC2 recr: 11; SRC1 TRFRET art: 1821; PPARg SRC-1 ag: 1; PPARg SRC-3 ag: 2; SRC3 TRFRET art: 1706; SRC2 TRFRET art: 2078*

Results for CC(C)C(C)(C#N)NC(=O)CSc1nc2scc(-c3ccc(F)cc3)c2c(=O)n1Cc1ccccc1 (stereo unspecified) ?
PPARg SRC2 recr: -5; SRC1 TRFRET art: 2769*; PPARg SRC-1 ag: 1; PPARg SRC-3 ag: 6; SRC3 TRFRET art: 2793*; SRC2 TRFRET art: 2522*

Results for COc1ccc(N(CC(=O)Nc2ccccc2C(=O)O)S(=O)(=O)c2ccc(C)c([N+](=O)[O-])c2)cc1 ?
PPARg SRC2 recr: -9; SRC1 TRFRET art: 1809; PPARg SRC-1 ag: 0; PPARg SRC-3 ag: -1; SRC3 TRFRET art: 1530; SRC2 TRFRET art: 1549

Results for O=C(Nc1ccc(F)cc1F)c1csc(-c2ccncc2)n1 ?
PPARg SRC2 recr: 2; SRC1 TRFRET art: 1880; PPARg SRC-1 ag: 4; PPARg SRC-3 ag: 4; SRC3 TRFRET art: 1707; SRC2 TRFRET art: 1625

How did Cc1ccccc1N=Cc1cc2c(cc1O)OC(N)=C(C#N)C2c1ccccc1 (stereo unspecified) do in these assays?
PPARg SRC2 recr: 9; SRC1 TRFRET art: 2419*; PPARg SRC-1 ag: 14; PPARg SRC-3 ag: 3; SRC3 TRFRET art: 1831; SRC2 TRFRET art: 1668

How did O=C(Nc1cccnc1)c1cc(-c2ccc(F)cc2)on1 do in these assays?
PPARg SRC2 recr: -5; SRC1 TRFRET art: 1836; PPARg SRC-1 ag: -6; PPARg SRC-3 ag: 1; SRC3 TRFRET art: 1821; SRC2 TRFRET art: 1430

What do the screens show for `CCN(CC)c1ccc2cc(-c3nc4ccccc4n3C)c(=O)oc2c1`?
PPARg SRC2 recr: 1; PPARg SRC-1 ag: -1; PPARg SRC-3 ag: 10; SRC2 TRFRET art: 1610

How did Cc1nc2ccc(NC(=O)c3ccc(Cl)c(S(=O)(=O)N(C)c4ccccc4)c3)cc2s1 do in these assays?
PPARg SRC2 recr: 9; SRC1 TRFRET art: 1530; PPARg SRC-1 ag: 6; PPARg SRC-3 ag: 2; SRC3 TRFRET art: 2532*; SRC2 TRFRET art: 1835

How did CCOc1ccc(Br)cc1C(=O)N/N=C/c1ccc([N+](=O)[O-])cc1 do in these assays?
PPARg SRC2 recr: 12; SRC1 TRFRET art: 1882; PPARg SRC-1 ag: 9; PPARg SRC-3 ag: 3; SRC3 TRFRET art: 1542; SRC2 TRFRET art: 1653

What do the screens show for `COc1ccc(/C=C2/C(=O)N(c3nc4ccccc4s3)N=C2CSc2ccc(Cl)cc2)cc1`?
PPARg SRC2 recr: 0; SRC1 TRFRET art: 2577*; PPARg SRC-1 ag: 5; PPARg SRC-3 ag: 5; SRC3 TRFRET art: 2197*; SRC2 TRFRET art: 1737

Results for O=C(c1cc(-c2cccs2)nc2ccccc12)N1CCN(S(=O)(=O)c2cccc(F)c2)CC1 ?
PPARg SRC2 recr: 11; PPARg SRC-1 ag: 11; PPARg SRC-3 ag: 17; SRC2 TRFRET art: 2309*

How did COc1ccc(N2C(=O)c3ccccc3NC2c2ccc(OC)c(CSc3ccccn3)c2)cc1 (stereo unspecified) do in these assays?
PPARg SRC2 recr: 22; PPARg SRC-1 ag: 9; PPARg SRC-3 ag: 10; SRC2 TRFRET art: 2247*

Results for COc1ccc2[nH]c(=S)[nH]c2c1 ?
PPARg SRC2 recr: 13; PPARg SRC-1 ag: 5; PPARg SRC-3 ag: 10; SRC2 TRFRET art: 1534

Results for Cn1cc(Cl)c(-c2n[nH]c(=S)n2-c2ccc(F)cc2)n1 ?
PPARg SRC2 recr: 21; SRC1 TRFRET art: 2344*; PPARg SRC-1 ag: 17; PPARg SRC-3 ag: 10; SRC3 TRFRET art: 1845; SRC2 TRFRET art: 1896

What do the screens show for `O=C(Cc1ccc(F)cc1)N1CCC(N2CCC(C(=O)N3CCOCC3)CC2)CC1`?
PPARg SRC2 recr: -2; SRC1 TRFRET art: 1658; PPARg SRC-1 ag: -1; PPARg SRC-3 ag: 0; SRC3 TRFRET art: 1494; SRC2 TRFRET art: 1495

How did CCCn1c(NC(=O)c2ccc(Br)cc2)nc2ccccc21 do in these assays?
PPARg SRC2 recr: 2; PPARg SRC-1 ag: 34*; PPARg SRC-3 ag: -1; SRC2 TRFRET art: 1587

What do the screens show for `COc1ccc(-c2csc(NC(=O)c3ccoc3C)n2)cc1`?
PPARg SRC2 recr: -3; SRC1 TRFRET art: 1732; PPARg SRC-1 ag: -5; PPARg SRC-3 ag: 3; SRC3 TRFRET art: 1562; SRC2 TRFRET art: 1472

What do the screens show for `CCCN(CCC)CC(O)CN1C(=O)N(CN2C(=O)N(CC(O)CN(CCC)CCC)C(=O)C2(C)C)C(C)(C)C1=O` (stereo unspecified)?
PPARg SRC2 recr: -7; SRC1 TRFRET art: 1804; PPARg SRC-1 ag: -8; PPARg SRC-3 ag: -1; SRC3 TRFRET art: 1425; SRC2 TRFRET art: 1590

What do the screens show for `CCSC1=N/C(=C\c2ccc(OC)cc2)C(=O)N1`?
PPARg SRC2 recr: -2; SRC1 TRFRET art: 1935; PPARg SRC-1 ag: 8; PPARg SRC-3 ag: 8; SRC3 TRFRET art: 1829; SRC2 TRFRET art: 1665

What do the screens show for `COC(=O)c1cc(OC)c(OC)cc1NC(=O)c1ccc(C)o1`?
PPARg SRC2 recr: 0; PPARg SRC-1 ag: 3; PPARg SRC-3 ag: -5; SRC2 TRFRET art: 1493

Bioassay records from PubChem BioAssay.
